Reference: PubChem BioAssay (NCATS)
Inconclusive results are not listed. Entries that show only a call come without a potency. The source made the active and inactive calls. Unless noted, calls follow the shape of the dose curve; as a rule, active = well fitted curve in the direction sought with a large enough effect; inconclusive = small, poorly fitted or top-dose-only effect, or another doubt; inactive = no such curve, though single readings can be large; an effect the other way counts as inactive or inconclusive.

Key:
[1] = Quantitative high throughput screen for delayed death inhibitors of the malarial parasite plastid, 96 hour incubation (AID 488745); also: nearly all actives have a fitted effect of over 70% in size; also: potency is read from the fitted curve at half-maximal effect
Summary of the method: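 P. falciparum carrying an integrated firefly luciferase reporter, grown in erythrocytes (2% hematocrit, 0.1% parasitemia final) in RPMI 1640/0.5% Albumax, was exposed to compound for 96 h (two generations) at 37 C, 5% CO2. Luminescence decrease indicated growth inhibition.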

[2] = target: Flap endonuclease 1 (Homo sapiens) (UniProt P39748); test: qHTS Validation Assay for the Inhibitors of Human Flap endonuclease 1 (FEN1) (AID 488816)
Summary of the method: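 FEN1, dispensed as a 10 nM reagent, was preincubated with pin-transferred compounds for 15 min at room temperature before substrate was added (50 nM final). Plates were read at 0 and 15 min, and a four-parameter Hill equation was fitted to the concentration-response data.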

[3] = target: M-phase phosphoprotein 8 (Homo sapiens) (UniProt Q99549); test: qHTS Validation Assay for Inhibitors for MPP8 Chromodomain Interactions with Methylated Histone Tails (AID 488949);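 also: AlphaScreen signal from MPP8 chromodomain bound to biotinylated H3K9me3 peptide; top concentration of the series differs between compounds; nearly all actives have a fitted effect of over 55% in size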
Summary of the method: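 AlphaScreen proximity signal from streptavidin donor and Ni-chelate acceptor beads (10 ug/mL each) reported binding of MPP8 to trimethyl-K9 H3(1-18) peptide, both at 50 nM. The complex formed 30 min before a 30 min compound exposure at room temperature, in PBS pH 7.4.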

[4] = target: Transient receptor potential cation channel subfamily V member 1 (Homo sapiens) (UniProt Q8NER1); test: HTS Assay for Compounds that Act as Enhancers of the Vanilloid Receptor 1 (AID 488979)
Summary of the method: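 TRPV1-expressing cells loaded with Fluo-8 calcium dye; compounds added and calcium influx read kinetically for 3 min (agonist phase), then capsaicin at EC20 added and read 2 min more for enhancement. Fluorescence ex 480/em 520 nm.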

[5] = target: Thyrotropin receptor (Homo sapiens) (UniProt P16473); test: qHTS Assay for Antagonists of the Thyroid Stimulating Hormone Receptor (AID 488980); also: series mostly up to about 58 µM
Summary of the method: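 Inhibition of cAMP raised by EC80 TSH (4 nM final) was read by HTRF, with lysate cAMP competing against cAMP-d2 for cryptate antibody after 30 min at room temperature. The cells were transfected HEK293 held in phosphodiesterase inhibitor RO 20-1724 at 70 uM.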

[6] = target: ATP-dependent 6-phosphofructokinase (Trypanosoma brucei brucei) (UniProt O15648); test: qHTS Assay to Find Inhibitors of T. brucei phosphofructokinase: hit validation (AID 492961);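 also: luminescence reports ADP formed as PFK phosphorylates fructose-6-phosphate with ATP; series mostly up to about 51 µM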
Summary of the method: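 Reaction: 0.1 M triethanolamine pH 8.0, 5 mM MgCl2, F6P 0.5 mM, ATP 0.1 mM, PFK 1.25 nM, 45 min RT. Read-out: ADP-Glo luminescence. Analysis: concentration-response fits, classed by r2 and efficacy.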

[7] = Quantitative high throughput screen for delayed death inhibitors of the malarial parasite plastid, 48 hour incubation (AID 488752); also: nearly all actives have a fitted effect of over 65% in size; also: potency is read from the fitted curve at half-maximal effect
Summary of the method: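 Erythrocytes infected with P. falciparum carrying an integrated firefly luciferase reporter (2% hematocrit, 0.1% parasitemia final) were exposed to compounds in RPMI 1640/0.5% Albumax for 48 h at 37 C, 5% CO2. Growth inhibition was scored as reduced luminescence.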

[8] = Validation screen for small molecules that induce genotoxicity in human embryonic kidney (HEK293T) cells expressing luciferase-tagged ELG1 (AID 493106); also: potency is read from the fitted curve at half-maximal effect
Summary of the method: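 HEK293T cells expressing luciferase-tagged ELG1 were exposed to compound or DMSO vehicle for 16 hr at 37 °C, 5% CO2. Genotoxic stress raises ELG1 levels, so increased luciferase signal after ONE-Glo addition and 30 min at room temperature marks hits.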

[9] = target: Chromobox protein homolog 1 (Homo sapiens) (UniProt P83916); test: qHTS Validation Assay for Inhibitors of HP1-beta Chromodomain Interactions with Methylated Histone Tails (AID 488953); also: nearly all actives have a fitted effect of over 50% in size; also: potency is read from the fitted curve at half-maximal effect
Summary of the method: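 HP1-beta (50 nM) was preincubated 30 min at room temperature with biotinylated H3(1-18)K9me3 peptide (50 nM) in PBS pH 7.4, 0.01% Tween-20, then with compounds 30 min. AlphaScreen signal was read after streptavidin donor/nickel chelate acceptor beads (10 ug/mL final).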

[10] = target: D(1A) dopamine receptor (Homo sapiens) (UniProt P21728); test: HTS Assay for Allosteric Agonists of the Human D1 Dopamine Receptor: Primary Screen for Potentiators (AID 488982)
Summary of the method: (§1)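 Tetracycline-induced HEK293 T-REx cells force-coupled to calcium signalling were incubated overnight at 30 C and dye-loaded at room temperature. Calcium flux over 180 s after compound addition flagged agonists; a further 180 s read after EC20 dopamine flagged potentiators.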

[11] = target: Thyrotropin-releasing hormone receptor (Homo sapiens) (UniProt P34981); test: qHTS for Small Molecule Agonists and Allosteric Enhancers of Human TRH Receptor: Validation Screen for Agonists (AID 493127;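 active = calcium activation more than 3 SD above the typical response in the agonist read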;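 also: intracellular calcium rise by fluo-8 fluorescence before TRH EC20 addition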); settings: TRH receptor agonist cell assay; at 2 µM; stronger effect = higher value
Summary of the method: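 TRHR-expressing cells were plated overnight in serum-containing medium, then loaded with fluo-8 calcium dye at room temperature for 30 min–1.5 h. After a 10 s baseline, compound was pin-transferred and calcium fluorescence (ex 480/em 530) read kinetically for agonist response.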

[12] = Nrf2 qHTS screen for inhibitors: Validation (AID 493153; active = well fitted inhibition curve with a large enough effect in the main read-out, with a control signal flat, not every such curve was filed as active; also: potency is read from the fitted curve at half-maximal effect); settings: Potency: luciferase luminescence; viability change: measured here: cytotoxicity max response
Summary of the method: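 A549 cells carrying an ARE-driven firefly luciferase reporter, in 5% FBS OPTI-MEM, were treated with compounds in concentration-response for 18-24 h at 37°C. Viability was read by CellTiter-Fluor fluorescence, then Nrf2 activity by luciferase luminescence.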

[13] = target: Beta-2 adrenergic receptor (Homo sapiens) (UniProt P07550); test: qHTS validation assay of beta-arrestin-biased ligands of beta2-adrenergic receptor (AID 485366)
Summary of the method: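 Values derive from curve-fitted %Activity of a luminescent beta-arrestin recruitment reporter; compounds tested up to 46 microM on Tango cells for 18 hr at 37 degrees C, 5% CO2.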

[14] = target: Thioredoxin reductase 1, cytoplasmic (Rattus norvegicus) (UniProt O89049); test: qHTS Assay for Substrates of Mammalian Selenoprotein Thioredoxin Reductase 1 (TrxR1) (AID 488772);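 also: NADPH fluorescence in the first read after selenite addition and not the 8 min delta; series mostly up to about 57 µM; a drop in NADPH fluorescence below the no-compound background marks a TrxR1 substrate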
Summary of the method: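 Quantitative HTS in Tris-HCl buffer at pH 7.5 with EDTA and Tween-20, using rat TrxR1, 400 uM NADPH and 400 uM selenite (final). A fall in initial NADPH fluorescence relative to background marked substrate behaviour.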

[15] = target: Thioredoxin reductase 1, cytoplasmic (Rattus norvegicus) (UniProt O89049); test: qHTS Assay for Inhibitors of Mammalian Selenoprotein Thioredoxin Reductase 1 (TrxR1) (AID 488773); settings: Potency: inhibition;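 also: drop in NADPH fluorescence over an 8 min run after selenite addition; series mostly up to about 57 µM; nearly all actives have a fitted effect of over 40% in size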
Summary of the method: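 Steps: enzyme (90 nM) plus NADPH (400 uM final), 5 min at ~22 deg C; compound added, 15 min; selenite (400 uM final) added; fluorescence followed for 8 min. Concentration-response curves derived from the normalized delta values.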

[16] = target: Methanococcus maripaludis chaperonin (MmCpn) (UniProt Q6LX38); test: High-Throughput Screening for Modulators of Cytosolic Chaperonin Activity: MmCpn Primary Screen (AID 488978);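 also: 50 nM MmCpn enzyme hydrolysing 30 µM ATP at 37 °C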
Summary of the method: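 ATPase activity of 50 nM MmCpn was assayed with 30 uM ATP, 10 minutes at 37C, after a 5 min compound preincubation at room temperature. ADP production was read as HTRF emission at 590 and 665 nm.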

[17] = target: D(1A) dopamine receptor (Homo sapiens) (UniProt P21728); test: HTS Assay for Allosteric Agonists of the Human D1 Dopamine Receptor: Primary Screen for Agonists (AID 488981)
Summary of the method: as §1

[18] = target: D(1A) dopamine receptor (Homo sapiens) (UniProt P21728); test: HTS Assay for Allosteric Agonists of the Human D1 Dopamine Receptor: Primary Screen for Antagonists (AID 488983);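 also: calcium flux response to an EC80 dopamine challenge measured with no-wash dye; nearly all actives have a fitted effect of over 65% in size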; also: potency is read from the fitted curve at half-maximal effect
Summary of the method: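 Tetracycline-induced HEK293 T-REx cells expressing force-coupled D1 were plated overnight at 30 C, dye-loaded for calcium, and read kinetically. Compounds were pinned in, then an EC80 dopamine challenge followed after 180 s to reveal antagonism.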

[19] = qHTS for Inhibitors of Cell Surface uPA Generation: Validation Assay (AID 493164);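 also: RAW 264.7 macrophage cells exposed to compound for 18 h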
Summary of the method: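 RAW 264.7, 4000 cells/well, o/n plating; cpd 7-pt 1:5 dilution 2.45 nM–38.3 uM final; 18 h, 37 C/5% CO2; ATP-Lite, 5 s luminescence exposure.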

[20] = target: ATP-dependent 6-phosphofructokinase (Trypanosoma brucei brucei) (UniProt O15648); test: qHTS Validation Assay to Find Inhibitors of T. brucei phosphofructokinase (AID 485368)
Summary of the method: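 Enzyme reaction in triethanolamine buffer pH 8.0 with 5 mM MgCl2, 0.01% Tween20 and 0.1% BSA; PFK 1.25 nM, F6P 0.5 mM, ATP 0.1 mM, 45 min RT. ADP quantified by ADP-Glo.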

Sequence of Transient receptor potential cation channel subfamily V member 1 (Homo sapiens) (Q8NER1 whole entry, looked up): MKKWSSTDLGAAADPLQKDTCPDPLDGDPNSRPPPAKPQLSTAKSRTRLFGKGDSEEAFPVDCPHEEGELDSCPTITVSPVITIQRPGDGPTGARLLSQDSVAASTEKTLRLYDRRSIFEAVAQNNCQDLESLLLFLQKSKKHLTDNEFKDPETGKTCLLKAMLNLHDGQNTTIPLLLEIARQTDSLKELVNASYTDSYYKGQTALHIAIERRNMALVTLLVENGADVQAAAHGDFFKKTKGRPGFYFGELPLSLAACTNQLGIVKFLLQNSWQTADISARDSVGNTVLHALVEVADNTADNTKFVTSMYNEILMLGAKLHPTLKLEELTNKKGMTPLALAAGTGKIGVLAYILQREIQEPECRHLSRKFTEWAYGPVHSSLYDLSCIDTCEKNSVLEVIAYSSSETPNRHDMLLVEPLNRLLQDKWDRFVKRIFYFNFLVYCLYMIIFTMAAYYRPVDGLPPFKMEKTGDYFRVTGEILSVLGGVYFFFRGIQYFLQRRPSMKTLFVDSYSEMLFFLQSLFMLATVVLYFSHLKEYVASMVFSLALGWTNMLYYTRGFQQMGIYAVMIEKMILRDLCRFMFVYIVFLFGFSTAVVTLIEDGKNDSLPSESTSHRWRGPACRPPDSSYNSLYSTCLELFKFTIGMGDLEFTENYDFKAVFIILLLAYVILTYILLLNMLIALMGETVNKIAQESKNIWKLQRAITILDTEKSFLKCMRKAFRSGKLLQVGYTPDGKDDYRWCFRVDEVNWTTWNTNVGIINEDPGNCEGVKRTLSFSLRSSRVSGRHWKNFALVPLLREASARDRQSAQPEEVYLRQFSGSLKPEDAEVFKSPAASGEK
Sequence of D(1A) dopamine receptor (Homo sapiens) (P21728 whole entry, looked up): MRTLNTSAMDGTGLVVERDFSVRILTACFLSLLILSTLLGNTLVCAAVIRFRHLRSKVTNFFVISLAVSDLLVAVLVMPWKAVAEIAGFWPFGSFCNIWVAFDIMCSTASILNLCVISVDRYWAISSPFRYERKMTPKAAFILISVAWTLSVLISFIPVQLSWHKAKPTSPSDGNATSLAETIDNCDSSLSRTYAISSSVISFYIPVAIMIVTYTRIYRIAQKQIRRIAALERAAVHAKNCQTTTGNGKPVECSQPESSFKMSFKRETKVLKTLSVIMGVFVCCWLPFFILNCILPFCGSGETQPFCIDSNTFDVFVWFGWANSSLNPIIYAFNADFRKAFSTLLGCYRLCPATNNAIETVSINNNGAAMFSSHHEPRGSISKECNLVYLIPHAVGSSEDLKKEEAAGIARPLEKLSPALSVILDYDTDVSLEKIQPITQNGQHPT
Sequence of ATP-dependent 6-phosphofructokinase (Trypanosoma brucei brucei) (O15648 whole entry, looked up): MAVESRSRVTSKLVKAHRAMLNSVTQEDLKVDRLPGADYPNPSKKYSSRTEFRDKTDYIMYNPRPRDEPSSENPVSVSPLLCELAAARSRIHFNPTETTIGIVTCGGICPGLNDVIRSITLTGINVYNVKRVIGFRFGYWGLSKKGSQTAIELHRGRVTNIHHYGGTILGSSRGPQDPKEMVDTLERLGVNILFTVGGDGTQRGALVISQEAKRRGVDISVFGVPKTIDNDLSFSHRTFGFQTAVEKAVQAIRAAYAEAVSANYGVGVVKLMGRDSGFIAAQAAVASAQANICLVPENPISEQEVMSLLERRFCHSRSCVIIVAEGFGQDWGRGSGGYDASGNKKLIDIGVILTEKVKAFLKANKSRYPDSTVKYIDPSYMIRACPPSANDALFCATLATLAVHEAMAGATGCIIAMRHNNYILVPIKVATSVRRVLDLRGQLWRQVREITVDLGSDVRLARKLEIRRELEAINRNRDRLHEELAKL
Sequence of Chromobox protein homolog 1 (Homo sapiens) (P83916 whole entry, looked up): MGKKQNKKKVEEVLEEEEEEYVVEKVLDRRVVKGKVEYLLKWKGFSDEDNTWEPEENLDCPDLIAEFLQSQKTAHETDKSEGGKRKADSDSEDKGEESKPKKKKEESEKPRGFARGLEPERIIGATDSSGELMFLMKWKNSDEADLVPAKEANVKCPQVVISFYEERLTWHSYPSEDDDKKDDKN
Sequence of Thioredoxin reductase 1, cytoplasmic (Rattus norvegicus) (O89049 whole entry, looked up): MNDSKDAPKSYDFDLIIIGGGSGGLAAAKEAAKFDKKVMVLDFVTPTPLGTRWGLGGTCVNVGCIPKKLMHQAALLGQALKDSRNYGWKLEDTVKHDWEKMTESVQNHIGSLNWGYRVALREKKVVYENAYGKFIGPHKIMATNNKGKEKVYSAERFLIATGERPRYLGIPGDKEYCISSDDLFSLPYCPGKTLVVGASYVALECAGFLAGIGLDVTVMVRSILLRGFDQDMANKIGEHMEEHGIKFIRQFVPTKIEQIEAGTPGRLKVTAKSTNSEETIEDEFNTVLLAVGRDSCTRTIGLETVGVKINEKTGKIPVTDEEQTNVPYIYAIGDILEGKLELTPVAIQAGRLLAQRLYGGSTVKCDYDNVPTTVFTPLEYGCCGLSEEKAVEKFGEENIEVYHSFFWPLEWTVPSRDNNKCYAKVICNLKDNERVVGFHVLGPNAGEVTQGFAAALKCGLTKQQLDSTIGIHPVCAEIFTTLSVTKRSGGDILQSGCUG
Sequence of Flap endonuclease 1 (Homo sapiens) (P39748 whole entry, looked up): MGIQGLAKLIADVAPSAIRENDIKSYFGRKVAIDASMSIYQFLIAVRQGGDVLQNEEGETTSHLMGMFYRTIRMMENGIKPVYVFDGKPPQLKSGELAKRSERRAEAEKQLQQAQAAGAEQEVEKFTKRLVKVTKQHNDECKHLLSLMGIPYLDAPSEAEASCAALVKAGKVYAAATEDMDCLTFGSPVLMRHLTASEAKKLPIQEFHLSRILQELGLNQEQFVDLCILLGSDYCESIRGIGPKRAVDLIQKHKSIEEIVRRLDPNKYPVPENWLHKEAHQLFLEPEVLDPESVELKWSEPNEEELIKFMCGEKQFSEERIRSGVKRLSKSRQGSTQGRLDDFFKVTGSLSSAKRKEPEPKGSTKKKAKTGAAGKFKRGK
Sequence of Thyrotropin receptor (Homo sapiens) (P16473 whole entry, looked up): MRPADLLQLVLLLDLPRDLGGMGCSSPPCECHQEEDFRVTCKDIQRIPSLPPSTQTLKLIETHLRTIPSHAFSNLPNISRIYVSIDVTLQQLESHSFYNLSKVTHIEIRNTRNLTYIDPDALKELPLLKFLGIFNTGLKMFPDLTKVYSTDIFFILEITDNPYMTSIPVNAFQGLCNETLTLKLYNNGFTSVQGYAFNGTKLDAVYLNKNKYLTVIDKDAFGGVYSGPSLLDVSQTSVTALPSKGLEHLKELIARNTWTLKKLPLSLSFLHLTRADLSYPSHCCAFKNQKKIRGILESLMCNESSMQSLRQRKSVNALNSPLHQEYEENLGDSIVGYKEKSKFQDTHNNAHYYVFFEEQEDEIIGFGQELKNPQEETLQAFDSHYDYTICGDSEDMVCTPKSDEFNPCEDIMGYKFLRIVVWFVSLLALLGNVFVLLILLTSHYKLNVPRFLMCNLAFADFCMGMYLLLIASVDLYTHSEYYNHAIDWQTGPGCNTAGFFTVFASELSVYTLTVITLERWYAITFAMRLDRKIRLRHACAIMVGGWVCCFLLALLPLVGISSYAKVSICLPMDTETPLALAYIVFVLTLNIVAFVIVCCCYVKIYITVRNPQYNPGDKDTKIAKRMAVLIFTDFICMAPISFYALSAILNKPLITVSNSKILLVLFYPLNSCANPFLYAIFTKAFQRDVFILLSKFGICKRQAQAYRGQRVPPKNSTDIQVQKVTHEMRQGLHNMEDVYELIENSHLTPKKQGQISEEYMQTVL
Sequence of M-phase phosphoprotein 8 (Homo sapiens) (Q99549 whole entry, looked up): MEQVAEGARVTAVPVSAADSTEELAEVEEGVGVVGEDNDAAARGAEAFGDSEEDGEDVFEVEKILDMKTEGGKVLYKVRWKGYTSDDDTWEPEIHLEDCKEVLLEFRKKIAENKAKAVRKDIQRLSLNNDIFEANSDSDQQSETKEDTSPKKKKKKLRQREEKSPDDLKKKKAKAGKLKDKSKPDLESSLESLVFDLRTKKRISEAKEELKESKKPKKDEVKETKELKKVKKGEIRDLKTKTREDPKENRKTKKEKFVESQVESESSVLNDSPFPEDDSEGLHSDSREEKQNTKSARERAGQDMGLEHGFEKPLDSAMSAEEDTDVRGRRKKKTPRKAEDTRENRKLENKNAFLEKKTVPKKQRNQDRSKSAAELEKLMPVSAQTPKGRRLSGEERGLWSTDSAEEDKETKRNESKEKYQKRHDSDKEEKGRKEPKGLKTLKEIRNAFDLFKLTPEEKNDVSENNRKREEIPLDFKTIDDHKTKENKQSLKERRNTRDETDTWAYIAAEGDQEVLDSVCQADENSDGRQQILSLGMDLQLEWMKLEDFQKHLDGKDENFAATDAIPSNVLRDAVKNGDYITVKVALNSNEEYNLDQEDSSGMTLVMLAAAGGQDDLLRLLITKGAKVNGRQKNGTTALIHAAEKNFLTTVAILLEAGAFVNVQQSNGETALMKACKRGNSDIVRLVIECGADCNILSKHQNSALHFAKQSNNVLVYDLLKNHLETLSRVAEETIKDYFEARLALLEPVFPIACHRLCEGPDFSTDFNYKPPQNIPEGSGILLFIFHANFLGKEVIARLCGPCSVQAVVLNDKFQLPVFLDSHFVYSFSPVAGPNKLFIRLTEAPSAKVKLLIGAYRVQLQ
Sequence of Beta-2 adrenergic receptor (Homo sapiens) (P07550 whole entry, looked up): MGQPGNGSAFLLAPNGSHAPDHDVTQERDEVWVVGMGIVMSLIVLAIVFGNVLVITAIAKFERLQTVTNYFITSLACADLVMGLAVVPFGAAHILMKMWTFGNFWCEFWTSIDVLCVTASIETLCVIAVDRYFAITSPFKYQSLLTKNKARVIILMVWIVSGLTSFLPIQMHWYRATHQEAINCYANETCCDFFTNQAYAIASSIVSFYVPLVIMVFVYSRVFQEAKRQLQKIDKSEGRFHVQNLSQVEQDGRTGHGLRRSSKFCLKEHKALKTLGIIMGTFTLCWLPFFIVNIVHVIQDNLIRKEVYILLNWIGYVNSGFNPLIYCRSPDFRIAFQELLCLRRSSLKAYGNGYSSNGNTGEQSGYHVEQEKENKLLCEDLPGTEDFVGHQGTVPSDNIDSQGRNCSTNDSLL

For CC[N+](CC)(CC)CC, the Potency [1] was 4.15 µM (active), the Potency [2] was “inactive” and the Potency [3] was “inactive”. For the same compound, the outcome [4] was “inactive”, the outcome [5] was “inactive” and the outcome [6] was “inactive”.
For C[C@]12C/C(=C/O)C(=O)C[C@@H]1CC[C@@H]1[C@@H]2CC[C@@]2(C)[C@H]1CC[C@]2(C)O, the outcome [6] was “inactive”.
In the case of Clc1cccc(N2CCNCC2)c1, the Potency [7] is reported as “inactive”, the Potency [3] is reported as “inactive” and the outcome [4] is reported as “inactive”. For the same compound, the outcome [5] was “inactive”.
In the case of CN(C)C(=O)C(CCN1CCC(O)(c2ccc(Cl)cc2)CC1)(c1ccccc1)c1ccccc1, the Potency [1] is reported as 7.38 µM (active), the Potency [7] is reported as 8.28 µM (active) and the Potency [8] is reported as “inactive”.
With OCCN1CCN(CCCN2c3ccccc3Sc3ccc(C(F)(F)F)cc32)CC1 the Potency [1] was 3.29 µM (active), the Potency [7] was 9.28 µM (active) and the Potency [9] was 6 nM (active). For the same compound, the Potency [10] was “inactive”.
In the case of CC[N+](C)(C)c1cccc(O)c1, the Potency [1] is reported as 0.0059 µM (active).
For CN1C(=S)CN=C(c2ccccc2)c2cc(Cl)ccc21, the outcome [6] was “inactive”.
In the case of N[C@@H](Cc1ccc(N(CCCl)CCCl)cc1)C(=O)O, the outcome [6] is reported as “inactive”.
In the case of COc1ccc(Cc2nccc3cc(OC)c(OC)cc23)cc1OC, the Potency [1] is reported as “inactive”, the Potency [7] is reported as “inactive” and the Potency [2] is reported as “inactive”. The Potency [3] was “inactive”, the Potency [9] was 6 nM (active) and the outcome [4] was “inactive”. The outcome [5] was “inactive”, the activation [11] was -0.312% (inactive) and the Potency [12] was 7.31 µM (active). The viability change [12] was -7.85%.
In the case of CCOC(=O)c1ncn2c1CN(C)C(=O)c1cc(F)ccc1-2, the Potency [2] is reported as “inactive”.
In the case of CC(C)=CCOc1c2occc2cc2ccc(=O)oc12, the outcome [13] is reported as “inactive”, the outcome [14] is reported as “inactive” and the Potency [15] is reported as “inactive”. For the same compound, the Potency [2] was “inactive”, the Potency [3] was “inactive” and the outcome [16] was “inactive”. The Potency [17] was “inactive”, the Potency [10] was “inactive” and the Potency [18] was “inactive”. The Potency [8] was “inactive”, the Potency [12] was “inactive” and the viability change [12] was 0.848%. For the same compound, the outcome [19] was “inactive”.
With COc1cc2c(c(OC)c1OC)-c1ccc(OC)c(=O)cc1[C@@H](NC(C)=O)CC2 the Potency [2] was “inactive”, the Potency [9] was “inactive” and the Potency [8] was 461 nM (active).
In the case of O=c1[nH]cc(F)c(=O)[nH]1, the Potency [1] is reported as 9.28 µM (active), the Potency [7] is reported as 10.4 µM (active) and the Potency [2] is reported as “inactive”.
With CCOC(=O)C1(c2ccccc2)CCN(CCC(C#N)(c2ccccc2)c2ccccc2)CC1 the outcome [6] was “inactive”.
With CNCCC(Oc1ccc(C(F)(F)F)cc1)c1ccccc1 (stereo not given) the Potency [20] was “inactive” and the Potency [9] was “inactive”.
With CC[C@@H](CO)NC(=O)[C@@H]1C=C2c3cccc4[nH]cc(c34)C[C@H]2N(C)C1 the outcome [13] was “inactive”, the outcome [14] was “inactive” and the outcome [16] was “inactive”. The Potency [17] was “inactive”, the Potency [10] was “inactive” and the Potency [18] was 447 nM (active). For the same compound, the Potency [8] was “inactive”, the Potency [12] was “inactive” and the viability change [12] was -12.7%. For the same compound, the outcome [19] was “inactive”.
For CCC1C(=O)OCC1Cc1cncn1C (stereo not given), the Potency [2] was “inactive” and the Potency [3] was “inactive”.
With CC(C)NCC(O)c1ccccc1Cl (stereo not given) the outcome [6] was “inactive”.
For CC(C)C(=O)Nc1ccc([N+](=O)[O-])c(C(F)(F)F)c1, the Potency [3] was “inactive”, the Potency [9] was “inactive” and the Potency [10] was “inactive”. The Potency [8] was “inactive”.
With CC1OC(C)OC(C)O1 (stereo not given) the outcome [6] was “inactive”.
For CN(C)CCC=C1c2ccccc2CCc2ccccc21, the Potency [3] was “inactive”, the Potency [10] was “inactive” and the Potency [18] was 1120 nM (active).
For CC12CC3CC(C)(C1)CC(N)(C3)C2, the Potency [2] was “inactive”.
With CC(COc1ccccc1)N(CCCl)Cc1ccccc1 (stereo not given) the Potency [2] was “inactive”, the Potency [3] was “inactive” and the Potency [9] was 9.5 nM (active).
For C=C1CC[C@@]2(O)[C@H]3Cc4ccc(O)c5c4[C@@]2(CCN3CC2CC2)[C@H]1O5, the outcome [6] was “inactive”.
